Laboratory results as given in PubChem BioAssay AID1159580 (chemical genetic matrix, 2015).
Hit rate of the full screen: of about 5,500 compounds, about 2,000 (36%) were called active. Another 18% or so got no clear call; they are omitted. Rule as the data show it: active = normalized growth mostly below about 0.91 (no sharp cut-off); inconclusive = no clear call, values can overlap the other calls; inactive = mostly above about 0.92. Some of the results follow.

Test: chemical genetic growth profiling, strain panel (AID 1159580);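 also: tested at 20 µM; growth read once vehicle control cultures reached saturation at 30 °C; 1 = growth at the plate median or of vehicle wells; lower values mean less growth of the strain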
Conditions: growth OD
[1] = S. cerevisiae deletion strains, locus YAL013W, strain DEP1, stronger effect = lower value
[2] = S. cerevisiae deletion strains, locus YBR229C, strain ROT2, stronger effect = lower value
[3] = S. cerevisiae deletion strains, locus YDL101C, strain DUN1, stronger effect = lower value
[4] = S. cerevisiae deletion strains, locus YDR150W, strain NUM1, stronger effect = lower value
[5] = S. cerevisiae deletion strains, locus YEL061C, strain CIN8, stronger effect = lower value
[6] = S. cerevisiae deletion strains, locus YGR078C, strain PAC10, stronger effect = lower value
[7] = S. cerevisiae deletion strains, locus YHR030C, strain SLT2, stronger effect = lower value
[8] = S. cerevisiae deletion strains, locus YHR087W, strain rtc3, stronger effect = lower value
[9] = S. cerevisiae deletion strains, locus YJR043C, strain POL32, stronger effect = lower value
[10] = S. cerevisiae deletion strains, locus YJR075W, strain HOC1, stronger effect = lower value
[11] = S. cerevisiae deletion strains, locus YLR039C, strain RIC1, stronger effect = lower value
[12] = S. cerevisiae deletion strains, locus YLR058C, strain SHM2 (second series), stronger effect = lower value
[13] = S. cerevisiae deletion strains, locus YLR085C, strain ARP6, stronger effect = lower value
[14] = S. cerevisiae deletion strains, locus YLR262C, strain YPT6, stronger effect = lower value
[15] = S. cerevisiae deletion strains, locus YML094W, strain GIM5, stronger effect = lower value
[16] = S. cerevisiae deletion strains, locus YMR219W, strain ESC1, stronger effect = lower value
[17] = S. cerevisiae deletion strains, locus YMR263W, strain SAP30, stronger effect = lower value
[18] = S. cerevisiae deletion strains, locus YNL153C, strain GIM3, stronger effect = lower value
[19] = S. cerevisiae deletion strains, locus YNL298W, strain CLA4 (second series), stronger effect = lower value
[20] = S. cerevisiae deletion strains, locus YNL322C, strain KRE1, stronger effect = lower value
[21] = S. cerevisiae deletion strains, locus YNR030W, strain Alg12, stronger effect = lower value
[22] = S. cerevisiae deletion strains, locus YPL055C, strain LGE1, stronger effect = lower value
[23] = S. cerevisiae deletion strains, locus YPL241C, strain CIN2, stronger effect = lower value
[24] = S. cerevisiae deletion strains, locus YPR135W, strain CTF4, stronger effect = lower value
[25] = S. cerevisiae strains, strain wild type, stronger effect = lower value
[26] = S. cerevisiae deletion strains, locus YCL061C, strain MRC1, stronger effect = lower value
[27] = S. cerevisiae deletion strains, locus YJL187C, strain SWE1, stronger effect = lower value
[28] = S. cerevisiae deletion strains, locus YOL006C, strain TOP1, stronger effect = lower value

Measured: normalized growth

Cc1ccc(Sc2nc(C)c([N+](=O)[O-])c(C)c2C#N)cc1
inactive: [1] 0.969 | [2] 0.982 | [3] 0.997 | [4] 0.99 | [5] 0.934 | [6] 0.979 | S. cerevisiae deletion strains, locus YGR229C, strain SMI1, stronger effect = lower value 0.978 | [8] 0.975 | [9] 0.967 | [10] 0.952 | S. cerevisiae deletion strains, locus YKL190W, strain CNB1, stronger effect = lower value 0.977 | [12] 0.969 | [13] 0.883 | [15] 1.01 | [16] 0.979 | [17] 0.97 | S. cerevisiae deletion strains, locus YMR307W, strain GAS1, stronger effect = lower value 0.763 | [18] 0.994 | [19] 0.947 | [20] 0.974 | [21] 0.965 | [22] 0.963 | [23] 1.06 | [24] 0.828 | [25] 0.974
active: [7] 0.625 | [11] 0.664 | [14] 0.732

NC(=S)CS(=O)(=O)c1ccc(C(F)(F)F)cc1
active: [13] 1.23 [resistant]
inactive: [1] 0.977 | [2] 1.01 | [26] 1.02 | [3] 1.03 | [4] 0.998 | [5] 1.03 | [6] 1.01 | [7] 1.03 | [8] 1.01 | [27] 1.02 | [9] 1.01 | [10] 1.02 | [11] 1.09 | [12] 1.02 | [14] 1.07 | [15] 1.01 | [16] 1.02 | [17] 1.04 | S. cerevisiae deletion strains, locus YNL128W, strain TEP1, stronger effect = lower value 1.03 | [18] 1.02 | [19] 1.03 | [20] 1 | [21] 0.992 | [28] 1.23 | [22] 0.952 | [23] 1.09 | [24] 0.969

CC(=O)CS(=O)(=O)c1ccc(Cl)cc1
inactive: [1] 1.02 | [2] 1.01 | [26] 1.01 | [3] 1.01 | S. cerevisiae deletion strains, locus YDL134C, strain PPH21, stronger effect = lower value 1 | [4] 0.969 | [5] 1.02 | [6] 1 | [7] 1 | [8] 0.998 | [27] 0.995 | [9] 0.988 | [10] 0.995 | [11] 1.02 | [12] 1 | [13] 1.04 | [14] 1.03 | [15] 1.02 | [16] 1.01 | [17] 0.969 | [18] 0.995 | [19] 0.992 | [20] 1.01 | [21] 1 | [28] 1.01 | [22] 1 | [23] 1.02 | [24] 0.933 | [25] 1
